From PubChem BioAssay AID1508600 (Functional Genomics Laboratory (NCATS/FGL), 2020)
Out of some 53,000 sequences screened, about 3,700 (7%) were called active. This excerpt belongs to a sample that is enriched for actives. Unmarked numbers belong to inactive results.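 The calls were made as follows: active = gene knockdowns whose robust z-score for IL-1 alpha signal is at least 2 or at most -2, so actives lie on both sides; inactive = the rest.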

Assay: Components of the Cytosolic LPS Sensing Pathway: Gene Identification via Genome-wide siRNA Screen;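 also: robust z of the log signal after scaling to non-targeting control siRNA wells of the plate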
Conditions: RAW264.7 macrophages, IL-1a HTRF, actives lie on both sides, screened at 100 nM (by protocol), cells primed 5 h with Pam3CSK4 first
Procedure, shortened: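 Mouse macrophage line RAW264.7 is transfected with siRNA (100 nM final), grown 48h, primed with TLR ligand Pam3CSK4 5 h and given intracellular LipidA 24 h. IL-1a in supernatant is read by HTRF and viability by luminescence.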

Sequence | z-score
GCGCAAUGAACGGUUCUACTT against Prepl | 3.96 (active)
GGAUAUAACCAUCCUCUGUTT against Zscan29 | 0.578
GCAUGUGAUUACCUUUGUATT against Btbd10 | 0.633
CCCUCGUUGAAUUAAACUUTT against Zfp385b | 0.88
GCCUGAUCGAUACGUGAUCTT against Naaladl1 | 3.35 (active)
GGCCUUCAAGUGCAUGAUGTT against Yaf2 | -1.65
CCACAAUUACCCAGUAUGATT against Olfr498 | -0.939
GGAUGAUGAGCUGAACUUUTT against Mgrn1 | -0.897
GCUAUUCUGUCUACGUGUATT against H2bc18 | -0.356
CCUAUAGCAGUGGUUUUCATT against Ece2 | 2.22 (active)
GGUCACUGAAUUGUCAAUCTT against Polr3h | 0.773
GGUACACCAAGGCUUGCUATT against Coq8b | -0.343
GGCCUUAGGAAUCAAGUUGTT against 9530053A07Rik | 1.24
CCUGCCAUAGUUAGUUUUUTT against Khdc1a | 7.91 (active)
GGAUCUCGGGAAAAAGUUGTT against Spesp1 | 0.185
GCUCAUGUUGCACUGGAAATT against Ulbp1 | 1.22
GGUAGCAGACAGCUACCCUTT against Tnfsf15 | 0.405
GGCCAGAAUGUAUAAAGCUTT against Mboat7 | -1
GCCACUACCGAUUUUCCCUTT against Lctl | -2.29 (active)
GGCUUGAAGAUGUCUAUGATT against Aptx | -2.19 (active)
GGUCAAAAGACUGUACAUATT against Timm8a2 | 2.07 (active)
GGGAACUCAAAGAAGAGAGTT against Lysmd2 | 0.515
GCACCAAUAUUAGGCUGACTT against Noct | 1.73

Sequence | z-score
GGUCAAAGUGUAACUUGUUTT against Rwdd4a | -0.0956
GGGUUUUCUCAUUGUCUUUTT against Rce1 | -1.91
GGACCAAGUGGAAGAAGCATT against Nkx1-2 | -2.02 (active)
GCUUUAUGGGAGACAAAGGTT against 1700022I11Rik | 2.53 (active)
GGAGAAACUCUUCAGGCUUTT against Tceal8 | -2.19 (active)
GGAUCAUAGUUACAAGGCUTT against L3mbtl2 | 0.458
GGAAAACAACACGAUGAAATT against Tex13b | -1.72
GCUUCAAAACAAACCCUUGTT against Parp11 | -1.58
GGGCUUCAACACUGAGAAGTT against Arl4d | -1.04
CCGCCGAUGAGUUUGUUAATT against Hsd17b3 | 1.2
CCGAAAUGUGUGUUUUAAATT against Vapb | 1.57
GGGUGUAGCAUUGUCACAGTT against Olfr1133 | 2.32 (active)
GGAAUAUGUGUGGACUAGATT against Tor3a | -0.265
CCCUAAGACGAAGGAAAUGTT against Pdrg1 | -0.844
GGUCGAAGUAUUGGAAAAUTT against Hesx1 | -1.71
GGAAGGUGUUCGUAGAGAATT against Mad2l1 | 0.0941
CGAGCUGGAUCUGUUUAGATT against Nsmce1 | 0.357
GUUUUGGAUUCCUCUGUCATT against Olfr1097 | -1.69
GCUAUCUCCACUCUGAGUCTT against Spryd4 | -0.342
CGAAUUCAUACCAGUGUGCTT against Ndufa10 | 2.84 (active)
GGAUGAGAUCAACUUCCUCTT against Krt7 | -0.6
GGCUUGAAGUUCAUUUAUUTT against Nkiras2 | -1.03
GGAGCAUUGCUCUUCUUCATT against Get4 | -0.073

Sequence | z-score
GGAGUUUUGGGUGAUGAUATT against Olfr974 | -2.41 (active)
GGCCUAGGGAAAGCUAUGGTT against Nat8f3 | -2.57 (active)
GCACCAUUUUAAGAUCUGCTT against Prr13 | 0.238
GGCAUAUUGUUUCAUUUUGTT against Rlbp1 | -1.19
CCUCAUUCAGGGAGUUCCATT against 2200002J24Rik | -1.52
GGAUUCCUGAUUUCUUCAUTT against Snip1 | 0.915
GCUUGUUUACAUCGGACUUTT against Samt2 | 0.9
GGAGAAUCAUGUGAGCCUGTT against Tph1 | -0.0851
GGAUAACCCUAAGUUUAUGTT against Clu | 0.753
GCUUAGUGACCAUCUCCGUTT against Epop | 0.236
GGCAAUACGUGAAGAAAAATT against Baz1a | -0.493
CCCUGUAUAUAUUUGCUGATT against Clca3a2 | 2.78 (active)
CCAUUAACUCUUUGAGUAUTT against Omg | 0.321
GGUGUGGACUAUGAUACCATT against Anxa9 | 0.984
CCAUUUAUGGAAUACACCUTT against Tmem150b | 0.0118
GGUGACACAGUACAAGAAGTT against Rpl36a | 0.318
GGAUUGAAACAGAUGAGAGTT against Gtf2e1 | 0.833
CCAAGCCUCCAAUGGUCAGTT against Stat6 | -0.623
GGAGAAUUAAAAUGUGAAGTT against Hsd17b4 | 0.161
GGUCUAUCGCUUGCUUUUUTT against Abca2 | 1.67
GGACUAUAGAUCCUAAGUCTT against Kcnab2 | -0.246
GCAAUGUCGCCAAACGUAATT against Ikzf1 | 0.457
